In ChEMBL document CHEMBL1961873, “Compounds: GSK PKIS; Assays: Nanosyn kinase panel” (2012):

Target: Rho-associated protein kinase 2 (Homo sapiens) (UniProt O75116)
Settings: at 1 µM

Sequence of Rho-associated protein kinase 2 (Homo sapiens) (O75116 whole entry, looked up): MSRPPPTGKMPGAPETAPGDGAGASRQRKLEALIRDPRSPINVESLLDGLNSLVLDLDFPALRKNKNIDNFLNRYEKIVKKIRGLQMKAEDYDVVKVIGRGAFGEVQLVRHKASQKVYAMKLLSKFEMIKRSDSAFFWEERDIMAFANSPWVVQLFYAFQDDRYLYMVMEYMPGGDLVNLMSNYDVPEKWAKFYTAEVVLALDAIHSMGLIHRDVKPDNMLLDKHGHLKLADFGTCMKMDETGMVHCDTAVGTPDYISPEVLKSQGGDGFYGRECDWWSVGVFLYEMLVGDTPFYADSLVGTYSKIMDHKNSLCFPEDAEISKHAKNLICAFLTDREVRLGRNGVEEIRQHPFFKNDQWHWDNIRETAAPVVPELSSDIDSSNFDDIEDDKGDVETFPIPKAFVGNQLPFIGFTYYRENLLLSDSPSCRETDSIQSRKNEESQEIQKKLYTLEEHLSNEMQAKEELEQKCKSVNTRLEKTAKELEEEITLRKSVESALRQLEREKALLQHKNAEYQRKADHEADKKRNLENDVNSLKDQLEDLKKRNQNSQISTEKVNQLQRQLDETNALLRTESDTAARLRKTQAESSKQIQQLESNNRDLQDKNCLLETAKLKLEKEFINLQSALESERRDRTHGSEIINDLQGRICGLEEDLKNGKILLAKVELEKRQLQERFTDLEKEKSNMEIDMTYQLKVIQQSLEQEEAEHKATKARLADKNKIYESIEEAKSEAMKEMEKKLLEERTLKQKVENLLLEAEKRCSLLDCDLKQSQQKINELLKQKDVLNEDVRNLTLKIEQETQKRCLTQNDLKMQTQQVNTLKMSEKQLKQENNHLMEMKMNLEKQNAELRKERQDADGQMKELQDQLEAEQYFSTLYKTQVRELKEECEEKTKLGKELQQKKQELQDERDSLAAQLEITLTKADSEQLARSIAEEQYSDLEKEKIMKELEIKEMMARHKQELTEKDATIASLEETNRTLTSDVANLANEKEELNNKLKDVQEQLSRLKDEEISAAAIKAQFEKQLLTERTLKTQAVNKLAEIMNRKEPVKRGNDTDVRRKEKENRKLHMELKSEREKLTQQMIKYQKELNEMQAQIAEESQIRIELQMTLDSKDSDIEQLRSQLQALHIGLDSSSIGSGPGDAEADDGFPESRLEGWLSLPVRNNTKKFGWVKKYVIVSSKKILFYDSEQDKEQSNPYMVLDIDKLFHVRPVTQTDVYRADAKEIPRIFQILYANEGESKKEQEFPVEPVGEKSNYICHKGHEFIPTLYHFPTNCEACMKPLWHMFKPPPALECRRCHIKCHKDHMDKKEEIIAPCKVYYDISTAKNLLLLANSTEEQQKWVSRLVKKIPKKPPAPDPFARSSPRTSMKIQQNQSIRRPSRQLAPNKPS

| Compound | inhibition [%] |
| --- | --- |
| c1ccc(COc2ccc(Nc3ncnc4ccc(-c5ccco5)cc34)cc2)cc1 | 0.1 |
| COC(=O)Nc1nc2ccc(S(=O)(=O)c3ccc(NC(=O)Nc4cc(C(F)(F)F)ccc4F)cc3)cc2[nH]1 | -0.72 |
| CN(C)CCOc1ccc(-c2nc(-c3ccncc3)c(-c3ccc4c(c3)CC/C4=N\O)[nH]2)cc1 | 4.22 |
| CS(=O)(=O)CCNCc1ccc(-c2ccc3ncnc(Nc4ccc(OCc5ccccc5)c(C(F)(F)F)c4)c3c2)o1 | 2.3 |
| COc1cc2ncn(-c3cc(OCc4ccccc4C(F)(F)F)c(C(=O)N(C)C)s3)c2cc1OC | 1.56 |
| CC(C)COC(=O)c1ccc2c(c1)/C(=C/Nc1ccc(S(N)(=O)=O)cc1)C(=O)N2 | 43.9 |
| CCc1nn2ncccc2c1-c1ccnc(NC2CC2)n1 | 2.93 |
| CN1CCC(n2cnc(-c3ccc(F)cc3)c2-c2ccnc(Nc3ccccc3)n2)CC1 | 3.27 |
| FC(F)(F)c1cccc(-c2nn3ncccc3c2-c2ccnc(Nc3ccc4c(c3)OCCO4)n2)c1 | 1.32 |
| COc1ccc2[nH]c3c4[nH]c5ccc(OC)cc5c4c4c(c3c2c1)C(=O)NC4=O | 16.6 |
| CNC(=O)c1cccc(C#Cc2cncnc2Nc2ccc(OCc3cccc(F)c3)c(Cl)c2)c1 | 4.37 |
| COc1cc(N2CCN(C(C)C)CC2)ccc1Nc1nc(Nc2ccc(F)cc2C(N)=O)c2cc[nH]c2n1 | 29.1 |
| Fc1ccc(-c2cc(-c3c[nH]nc3-c3ccccn3)ccn2)cc1 | 7.8 |
| COc1cc2c(cc1Nc1nc(Nc3ccsc3C(N)=O)c3cc[nH]c3n1)N(C(=O)CN(C)C)CCC2(C)C | 72.1 |
